Out of some 39,000 compounds screened, about 3,300 (8.5%) were called active. This excerpt belongs to a sample that is enriched for actives.
Test system: HepG2
Assay: cytotoxicity call (relative viability < 0.9)
Conditions: 10 µM

SMILES | cytotoxicity call
O=C(CCN1CCNCC1)N1CCCCC1 | inactive
O=C(O)COc1nn(Cc2ccccc2)c2ccccc12 | inactive
C[C@H]1CN([C@@H](C)CO)C(=O)c2cccc(NS(=O)(=O)c3cn(C)cn3)c2O[C@@H]1CN(C)C(=O)Nc1ccc2c(c1)OCO2 | inactive
CSC[C@H]1O[C@H](n2ccc3c(N)ncnc32)[C@@H](O)[C@H]1O | inactive
COc1ccc(CN(C)C[C@H]2OCCCC[C@H](C)Oc3ccc(NC(=O)Nc4ccc5c(c4)OCO5)cc3C(=O)N([C@H](C)CO)C[C@@H]2C)cc1 | inactive
NC1(C(=O)Nc2ccc3nc(-c4ccc(F)cc4)oc3c2)CC1 | inactive
C[C@H](CO)N1C[C@H](C)[C@H](CN(C)S(=O)(=O)c2cn(C)cn2)Oc2ccc(NC(=O)C3CCCCC3)cc2C1=O | inactive
CCN(CC)CCOc1ccc2c(c1)C(=O)c1cc(OCCN(CC)CC)ccc1-2 | active
C[C@H](CO)N1C[C@H](C)[C@@H](CN(C)C(=O)Nc2cccc3ccccc23)Oc2ccc(NC(=O)Nc3ccc(C(F)(F)F)cc3)cc2C1=O | inactive
C[C@@H]1CCCCO[C@H](CN(C)C(=O)NC2CCCCC2)[C@@H](C)CN([C@@H](C)CO)C(=O)c2cc(NC(=O)NC3CCCCC3)ccc2O1 | inactive
C[C@H]1CCCCO[C@H](CN(C)C(=O)Nc2ccc(C(F)(F)F)cc2)[C@@H](C)CN([C@@H](C)CO)C(=O)c2cc(NS(=O)(=O)c3ccc(F)cc3)ccc2O1 | active
CC(C)CC#Cc1ccc2c(c1)O[C@H](CN(C)C(=O)Cc1ccncc1)[C@H](C)CN([C@H](C)CO)S2(=O)=O | inactive
NNC(=O)c1ccncc1.Nc1ccc(C(=O)O)c(O)c1 | active
C[C@H](CO)N1C[C@H](C)[C@@H](CN(C)Cc2ccc(Cl)c(Cl)c2)OCCCC[C@H](C)Oc2ccc(NC(=O)c3ccccc3)cc2C1=O | inactive
Cc1cc2nc3ccc(N(C)C)cc3[s+]c2cc1N.[Cl-] | active
CN1C(=O)c2cc(NS(=O)(=O)c3ccc(F)cc3)ccc2OC[C@@H]2O[C@@H](CC(=O)NCC(F)(F)F)CC[C@H]21 | inactive
C[C@H]1CN([C@@H](C)CO)C(=O)c2cc(NS(=O)(=O)c3ccc(F)cc3)ccc2O[C@@H]1CN(C)Cc1ccc(Cl)c(Cl)c1 | active
O=C(CCCCCNC(=O)OCCCCO[C@@H]1C[C@H](c2ccc(Br)cc2)C=C(C(=O)N2CCN(Cc3ccccc3)CC2)O1)NO | inactive
C[C@@H]1CCCCO[C@H](CN(C)Cc2ccc3c(c2)OCO3)[C@@H](C)CN([C@@H](C)CO)C(=O)c2cc(NC(=O)Nc3ccc(F)cc3)ccc2O1 | active
C[C@H]1CN([C@@H](C)CO)C(=O)c2cccc(NS(=O)(=O)c3cccs3)c2O[C@@H]1CN(C)C(=O)Nc1cccc2ccccc12 | active

SMILES | cytotoxicity call
C[C@H](CO)N1C[C@H](C)[C@@H](CN(C)S(=O)(=O)c2cn(C)cn2)Oc2c(NS(=O)(=O)c3ccc(Cl)cc3)cccc2C1=O | inactive
Cc1noc(C)c1S(=O)(=O)Nc1cccc2c1O[C@H](CN(C)C(=O)NC1CCCCC1)[C@H](C)CN([C@H](C)CO)C2=O | inactive
COc1ccccc1-c1cnc2c(c1)C(=O)N([C@@H](C)CO)C[C@@H](C)[C@@H](CN(C)C(=O)c1cccnc1)O2 | inactive
Cc1ccc(S(=O)(=O)N(C)C[C@H]2OCCCC[C@@H](C)Oc3ccc(NC(=O)Nc4c(C)noc4C)cc3C(=O)N([C@H](C)CO)C[C@@H]2C)cc1 | inactive
C[C@H](CO)N1C[C@H](C)[C@H](CN(C)S(=O)(=O)c2cccs2)OCCCC[C@H](C)Oc2ccc(NC(=O)Nc3ccc(F)cc3)cc2C1=O | inactive
C[C@@H]1CCCCO[C@@H](CN(C)Cc2ccccc2)[C@@H](C)CN([C@H](C)CO)C(=O)c2cc(NS(=O)(=O)c3ccc(Cl)cc3)ccc2O1 | inactive
C[C@@H]1CN([C@H](C)CO)C(=O)c2cc(NC(=O)C3CCCCC3)ccc2O[C@@H](C)CCCCO[C@@H]1CN(C)Cc1ccc(C(F)(F)F)cc1 | inactive
COc1ccc(NC(=O)N(C)C[C@H]2Oc3ccc(NC(=O)CCCCCC(=O)Nc4ccccc4N)cc3CC(=O)N([C@@H](C)CO)C[C@@H]2C)cc1 | inactive
COc1ccc(S(=O)(=O)N(C)C[C@H]2Oc3ccc(NC(=O)Nc4c(C)noc4C)cc3CC(=O)N([C@@H](C)CO)C[C@@H]2C)cc1 | inactive
C[C@@H]1CN([C@@H](C)CO)C(=O)c2cc(NC(=O)Cc3ccccc3)ccc2O[C@@H](C)CCCCO[C@@H]1CN(C)S(=O)(=O)c1ccc(F)cc1 | inactive
O=C(C[C@@H]1CC[C@@H]2[C@H](COC[C@H](O)CN2Cc2cc(F)ccc2F)O1)N[C@@H]1CCN(Cc2ccccc2)C1 | inactive
C[C@H](CO)N1C[C@H](C)[C@@H](CN(C)Cc2ccccc2)Oc2ccc(NC(=O)Cn3cnnn3)cc2C1=O | inactive
Clc1ccc(C(Cn2ccnc2)OCc2ccsc2Cl)c(Cl)c1 (centres undefined) | inactive
CCCNC(=O)C[C@@H]1CC[C@@H]2[C@H](COc3ccc(NC(=O)c4ccc5c(c4)OCO5)cc3C(=O)N2C)O1 | inactive
C[C@@H]1CN([C@@H](C)CO)C(=O)Cc2cc(NS(=O)(=O)c3ccc(Cl)cc3)ccc2O[C@@H]1CN(C)Cc1ccc(Cl)c(Cl)c1 | active
C[C@@H]1CCCCO[C@H](CN(C)CC2CCCCC2)[C@H](C)CN([C@@H](C)CO)C(=O)c2cc(NC(=O)Nc3ccc(C(F)(F)F)cc3)ccc2O1 | active
C[C@@H]1CN([C@H](C)CO)C(=O)Cc2cc(NC(=O)Cn3cnnn3)ccc2O[C@H]1CN(C)CC1CC1 | inactive
C[C@@H]1CN([C@H](C)CO)C(=O)c2cccc(NC(=O)c3cnccn3)c2O[C@H]1CN(C)S(C)(=O)=O | inactive
CC(C)NC(=O)Nc1cccc2c1O[C@H](CN(C)Cc1ccc3c(c1)OCO3)[C@H](C)CN([C@@H](C)CO)C2=O | inactive
C[C@H]1CN([C@@H](C)CO)C(=O)Cc2cc(NC(=O)Nc3ccc(C(F)(F)F)cc3)ccc2O[C@@H]1CN(C)Cc1ccc(C(=O)Nc2ccccc2N)cc1 | inactive

SMILES | cytotoxicity call
CC(=O)[C@]1(N)Cc2c(O)c3c(c(O)c2[C@@H](O[C@H]2C[C@H](O)[C@H](O)CO2)C1)C(=O)c1ccccc1C3=O | active
Cc1cccc(CN(C)C[C@@H]2Oc3ncc(-c4cccc(C(F)(F)F)c4)cc3C(=O)N([C@H](C)CO)C[C@@H]2C)c1 | inactive
C[C@@H]1CN([C@@H](C)CO)C(=O)c2cccc(NC(=O)c3ccc(-c4nccs4)cc3)c2O[C@@H]1CN(C)Cc1ccc(Oc2ccccc2)cc1 | inactive
C[C@H]1CN([C@@H](C)CO)C(=O)Cc2cc(NC(=O)Nc3cccc4ccccc34)ccc2O[C@@H]1CN(C)Cc1ccc(C(F)(F)F)cc1 | inactive
C[C@@H]1CN([C@@H](C)CO)C(=O)c2cccc(NC(=O)CCCCCC(=O)Nc3ccccc3N)c2O[C@H]1CN(C)C(=O)Nc1ccccc1 | inactive
Cc1noc(C)c1S(=O)(=O)Nc1ccc2c(c1)C(=O)N([C@H](C)CO)C[C@H](C)[C@@H](CN(C)C(=O)Nc1ccccc1)O2 | inactive
Cc1cc(C(=O)Nc2cccc3c2O[C@@H](CN(C)S(=O)(=O)c2cn(C)cn2)[C@@H](C)CN([C@H](C)CO)C3=O)n(C)n1 | inactive
CCCC#Cc1ccc2c(c1)O[C@@H](CN(C)S(=O)(=O)c1cccc(F)c1)[C@H](C)CN([C@@H](C)CO)S2(=O)=O | inactive
COc1ccc2c3c(n(c2c1)C)[C@@H](CO)N(C[C@]13CN(C1)S(=O)(=O)c1ccc(cc1)C)S(=O)(=O)c1ccc(cc1)C | inactive
C[C@@H]1CN([C@@H](C)CO)C(=O)c2cc(NC(=O)c3ccccc3)ccc2O[C@@H](C)CCCCO[C@H]1CN(C)Cc1ccncc1 | inactive
C[C@H](CO)N1C[C@H](C)[C@H](CN(C)Cc2ccc(C(F)(F)F)cc2)OCCCC[C@H](C)Oc2ccc(NC(=O)Nc3ccc(F)cc3)cc2C1=O | active
COc1ccc(NC(=O)Nc2ccc3c(c2)C(=O)N([C@H](C)CO)C[C@H](C)[C@H](CN(C)C(=O)Cc2ccccc2)OCCCC[C@@H](C)O3)cc1 | inactive
C[C@H]1CN([C@@H](C)CO)C(=O)c2cc(NC(=O)CCC(F)(F)F)ccc2O[C@@H]1CN(C)Cc1ccc(-c2ccccc2)cc1 | active
C[C@@H]1CCCCO[C@H](CN(C)S(C)(=O)=O)[C@@H](C)CN([C@@H](C)CO)C(=O)c2cc(NC(=O)Nc3ccc(C(F)(F)F)cc3)ccc2O1 | inactive
C[C@@H]1CN([C@H](C)CO)C(=O)Cc2cc(NC(=O)Nc3cccc4ccccc34)ccc2O[C@H]1CN(C)Cc1ccc(Oc2ccccc2)cc1 | inactive
CC[C@@H](Sc1n[nH]c(=O)[nH]c1=O)C(=O)O | inactive
C[C@@H]1CN([C@@H](C)CO)C(=O)c2cc(NC(=O)Nc3ccc(C(F)(F)F)cc3)ccc2O[C@@H](C)CCCCO[C@H]1CN(C)S(=O)(=O)c1cn(C)cn1 | inactive
CC(C)NC(=O)Nc1ccc2c(c1)C(=O)N([C@H](C)CO)C[C@@H](C)[C@H](CN(C)Cc1ccccc1)OCCCC[C@@H](C)O2 | inactive
COc1ccc([Si](C)(C)[C@H]2[C@H](CCO)O[C@@]3(C(=O)N(Cc4ccc(N(C=O)c5ccccc5)cc4)c4ccccc43)[C@@H]2C)cc1 | active

From the antibiotic and cytotoxicity screens of Wong et al. (2023)
